Molecules are shown by their SMILES. About 8,600 (12%) of roughly 69,000 compounds showed an effect of 50% or more. Shown is part of a subset that was picked to be rich in strong results.

The experiment deals with Plasmodium berghei. As to the kind of experiment: Screen against P. berghei liver stage (PbLuc), transformed with Luciferase, at 10uM. The experiment is classed as functional, HepG2. As to conditions: tested at 10 uM.
With `Cc1cc(C)n(CCNC(=O)c2cc(C3CC3)n[nH]2)n1`, the INHIBITION is 20.8%.

For `O=C1C(NS(=O)(=O)c2ccc(F)cc2F)CCN1Cc1ccccc1` (centres undefined), the INHIBITION is listed as 2.97%.

In the case of `Cc1occc1-c1nc(NC2CCCC2)ncc1-c1ccccn1`, the INHIBITION is 62.9%.

Regarding `COc1cc(CN(C)C(C)c2ccccn2)cc2c1OCO2` (centres undefined), the INHIBITION was found to be 58.6%.

Regarding `COc1cccc(S(=O)(=O)NC(=O)C2CC(c3ccccc3)=NO2)c1` (centres undefined), the INHIBITION was -24.7%.

Turning to `CN(Cc1cccs1)C(=O)CN1CCOC(Cn2cncn2)C1` (centres undefined), the INHIBITION amounted to 62.6%.

Regarding `COc1ccc(-c2nccn2CC(O)CN2CCCC2)c(F)c1` (centres undefined), the INHIBITION is given as 61.5%.

For the compound `Cc1cc(N2CCOC(C)(C(=O)N(C)C)C2)ncn1` (centres undefined), the INHIBITION was 37.8%.

Regarding `O=C(N1CCOCC1)N1CCN(CC(O)c2ccc(F)cc2)CC1` (centres undefined), the INHIBITION is given as -11.4%.

Consider `Cc1cc(N2CCC(N(C)Cc3cc(=O)c(O)co3)CC2)nc(C)n1`, for which the INHIBITION stood at 28.7%.

Regarding `Cn1cnc2c(-c3cccnc3)nc(C3CCNCC3)cc21`, the INHIBITION was 48.4%.

Turning to `Cc1ncsc1CN(Cc1ccccc1)Cc1ccncc1`, the INHIBITION came to 12.1%.

On to `Cc1cc(C(=O)Nc2ccc3c(ccn3CCN3CCOCC3)c2)on1`, for which the INHIBITION is on record as 12.8%.

`Cc1ccc(F)cc1S(=O)(=O)NCc1cccc(C(=O)N2CCCC2)c1`: the INHIBITION was -77.1%.

Take `CSc1ccccc1CN1C[C@H]2C(=O)N(CC3CC3)C[C@@]2(C(=O)O)C1`: the INHIBITION was -26.9%.

Turning to `Cc1nc(N2CCN(C)CC2)ncc1C(=O)N1CCCCC1`, the INHIBITION was determined as 36.6%.

As for `CC(C)(C)c1nc(CN2CCCC2Cn2cccn2)no1` (centres undefined), the INHIBITION amounted to 60.5%.

With `COC(=O)CCC(=O)N(Cc1ccc2cc[nH]c2c1)C1CC1`, the INHIBITION is reported as -8.8%.

Regarding `O=C(CCC1CCN(C2CSCCSC2)CC1)NCC1CCCO1` (centres undefined), the INHIBITION was found to be 34.9%.

Take `CN1CCCC(c2cccc(-c3ccccc3F)n2)C1` (centres undefined): the INHIBITION is on record as 31.15%.

Take `c1ccc(CN2CCC(NCCSc3ncn[nH]3)C2)cc1` (centres undefined): the INHIBITION is 42.3%.

Regarding `Cc1cn(CC(=O)NC2CCC(C(=O)O)CC2)c2ccccc12` (centres undefined), the INHIBITION amounted to 26.4%.

With `Cc1nccn1C1CCCN(C(=O)c2cccc(-n3cccc3)c2)C1` (centres undefined), the INHIBITION was 43.2%.

For the compound `OCCCN1CCc2[nH]nc(C(c3ccccc3)c3ccccc3)c2C1`, the INHIBITION is reported as 18.7%.

Turning to `Cc1nc[nH]c1CN(C)Cc1cnn(-c2ccc(F)cc2)c1`, the INHIBITION came to -5.22%.

Take `CCc1nnsc1C(=O)N1CCCC(COc2ccc(F)cc2)C1` (centres undefined): the INHIBITION stood at 26.4%.

`Cc1cnn(CC2CCCN2C(=O)c2c(F)cccc2Cl)c1` (centres undefined): the INHIBITION amounted to -59.4%.

`Cc1cc(-c2cnc(N3CCNC(=O)C3)nc2-c2sccc2C)on1`: the INHIBITION came to 0.301%.

For `CC(C)N(C)C(=O)C1=NOC2(CCN(C(=O)c3cccn3C)C2)C1` (centres undefined), the INHIBITION was 13.3%.

As to `Cc1cc(CN2C[C@@H]3CC[C@H]2CN(Cc2[nH]cnc2C)C3)on1`, the INHIBITION came out at 62.1%.

On to `COCCN1CCCC1c1nccnc1Nc1ncc(C)s1` (centres undefined), for which the INHIBITION worked out at 8.53%.

Turning to `O=C(c1ccccc1F)N1CCCn2c(CN3CCCCC3)nnc2C1`, the INHIBITION was 18.3%.

As to `NCCC(Cc1ccccc1)c1ccco1` (centres undefined), the INHIBITION worked out at 36.1%.

Regarding `CCCN(C(=O)c1cccnc1)c1nc2c(s1)CCc1c-2cnn1C`, the INHIBITION amounted to 78.2%.

Source of the values: ChEMBL document CHEMBL4513216, “Probing the Open Global Health Chemical Diversity Library for Multistage-Active Starting Points for Next-Generation Antimalarials” (ACS Infect Dis, 2020).
